# Bioassay records (PubChem)
# An excerpt weighted towards active compounds, which were near 21% of everything screened.
# IL1B secr inh = inflammasome signaling inhibition, IL-1 beta readout | AID 743279 | activity change, % at 57.5 µM | THP-1 LPS/ATP IL-1B secretion, AlphaLISA, 16 h; active compounds read low | 4.7% of 360,000 active; in the data active = activity change below about -50%; inconclusive = mostly about -30% to -49%
#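 THP-1 cells pretreated 1 hr with compounds (up to 57.5 uM final), then stimulated with LPS (250 ng/mL final) plus ATP (1.25 mM final); secreted IL-1B measured by AlphaLISA after 16 hr, decreased signal indicating inhibition.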
# RORgamma inh = blocks mouse ROR gamma transcriptional activity; Drosophila S2 Gal4-RORgamma UAS-luciferase reporter, 20 h; Potency, µM (titrated, usually from 53.6 µM), for inactives: at the top dose activity change, negative = inhibition, most hits filed as inhibitors; 5.4% of 310,000 active; AID 2551; note: potency is the fitted concentration of half-maximal effect; nearly all actives have a fitted effect of over 60% in size
# Target sequence (P51450 whole entry, looked up, the tested form may be a part): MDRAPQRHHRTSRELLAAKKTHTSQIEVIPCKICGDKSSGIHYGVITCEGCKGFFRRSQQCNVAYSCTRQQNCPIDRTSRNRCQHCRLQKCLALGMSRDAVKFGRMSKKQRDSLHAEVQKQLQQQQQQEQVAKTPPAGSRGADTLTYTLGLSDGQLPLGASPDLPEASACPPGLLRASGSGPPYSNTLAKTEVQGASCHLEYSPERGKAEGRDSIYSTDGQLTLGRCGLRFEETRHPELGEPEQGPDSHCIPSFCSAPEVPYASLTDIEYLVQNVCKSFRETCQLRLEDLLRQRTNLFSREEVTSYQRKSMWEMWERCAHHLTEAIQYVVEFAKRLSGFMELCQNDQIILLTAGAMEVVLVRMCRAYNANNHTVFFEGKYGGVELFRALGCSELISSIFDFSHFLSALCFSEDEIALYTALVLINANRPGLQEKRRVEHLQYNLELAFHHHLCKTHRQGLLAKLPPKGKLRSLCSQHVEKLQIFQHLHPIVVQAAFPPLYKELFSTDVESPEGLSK
#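 Compounds are pin-transferred onto Drosophila Schneider cells expressing a copper-inducible Gal4–ROR gamma transactivation domain fusion. After 1 hr, copper sulfate is added to 700 uM final; luciferase is read 20 hr later.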
# ELG1 DNA repair = blocks ELG1-dependent DNA repair in HEK293T cells | HEK293T ELG1-luciferase reporter, luminescence, 16 h; DNA damage induced by 5-fluorouridine | 2.3% of 330,000 active | AID 504467 | Potency, µM (highest dose often 46.1 µM), for the others: at the top dose activity change, negative = inhibition, hits mostly inhibitors; note: potency is the fitted concentration of half-maximal effect; nearly all actives have a fitted effect of over 55% in size
#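 Reporter activity after DNA damage by 5-fluorouridine is monitored. Compound-treated cells incubate 16 hr at 37 °C, then ONE-Glo is added for 30 min before luminescence reading.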
# Gal4-VP16 FLuc = counter-screen for ROR gamma inhibitors: Gal4-VP16 reporter; Drosophila S2 Gal4-VP16 UAS-luciferase, luminescence, 20 h; AID 2546; 3.5% of 310,000 active; Potency, µM (series often up to 53.6 µM), for the others: at the highest dose activity, negative = inhibition, usual class: inhibitors;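 note: Gal4-VP16 expression switched on by copper sulfate through the metallothionein promoter; potency is the fitted concentration of half-maximal effect; nearly all actives have a fitted effect of over 50% in size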
# TDP1 cell noCPT = qHTS for Inhibitors of human tyrosyl-DNA phosphodiesterase 1 (TDP1): qHTS in cells in absence of CPT; DT40 Tdp1-/- hTDP1 cells, no CPT, ATP luminescence, 48 h; Potency, µM (titrated, usually from 46.2 µM), without a hit: top-dose activity change, negative = growth inhibition, actives largely listed as inhibitors; 15% of 420,000 active; note: potency is the fitted concentration of half-maximal effect; nearly all actives have a fitted effect of over 55% in size
#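 DT40 Tdp1-/-;hTDP1 cells, no CPT (DMSO vehicle only), 400 cells/well; compounds pin-transferred; ≥48 hr, 37 °C; CellTiter-Glo 30 min RT dark, luminescence read.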
# TDP1 cell CPT = DT40-hTDP1 cell growth loss with CPT; chicken DT40 Tdp1-/-;hTDP1 cells + 20 nM CPT, ATP luminescence, 48 h; Potency, µM (top dose mostly 46.2 µM), for the others: top-dose activity change, negative = growth inhibition, most hits filed as inhibitors; 12% of 420,000 active; AID 686979; note: potency is the fitted concentration of half-maximal effect; nearly all actives have a fitted effect of over 55% in size
#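 Chicken DT40 Tdp1-/- cells complemented with human TDP1, 400 cells/well, exposed to compounds plus 20 nM camptothecin for at least 48 h at 37 C; viability read as ATP content by CellTiter-Glo luminescence.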
# An asterisk follows results filed as active; i = inactive; ? = inconclusive; / = not tested or not shown; [ ] = another dose, or the depositor's remark. Unless noted, calls come from the whole dose curve; as a rule, active = well fitted curve in the direction sought with a large enough effect; inconclusive = small, poorly fitted or top-dose-only effect, or another doubt; inactive = no such curve, though single readings can be large; an effect the other way counts as inactive or inconclusive. % is set by controls: 0 for no effect and ±100 for the full control effect.
SMILES,IL1B secr inh,RORgamma inh,ELG1 DNA repair,Gal4-VP16 FLuc,TDP1 cell noCPT,TDP1 cell CPT
Cc1ccc(S(=O)(=O)N2CCOCC2)cc1NC(=O)CN(C)C1CCS(=O)(=O)C1 (stereo not drawn),0,?,11%,-1%,2%,6%
O=C(/C=C/c1cccs1)Nc1scc(-c2ccccc2)c1C(=O)O,-9,10µM*,?,13µM*,-21%,5%
CCC(C(=O)NC1CCCC1)N(C(=O)c1snc(C(N)=O)c1N)c1ccc(OC)cc1 (stereo not drawn),23,0%,-8%,-2%,13%,?
CCN(CC(=O)Nc1ccc(NC(C)=O)cc1)C(=O)c1ccc(N2C(=O)c3ccccc3C2=O)cc1,3,/,/,/,-8%,8%
O=C(/C=C/c1ccccc1)N1CCN(c2c(Cl)cccc2[N+](=O)[O-])CC1,?,?,?,-6%,16µM*,23µM*
CCCCNC(=O)C1(C)CCCCN1Cc1ccccc1-c1ccccc1 (stereo not drawn),-14,/,/,/,?,?
O=C(Cc1ccccc1)Nc1nnc(-c2ccco2)o1,-15,2.8µM*,-6%,10µM*,-15%,3%
Cn1c(=O)c2c(nc(SCC(=O)N3CCc4ccccc4C3)n2C)n(C)c1=O,-1,0%,-4%,-3%,-7%,-1%
COc1ccc(C(C(=O)NC2CCCC2)N(C(=O)Cc2cccs2)C2CC2)cc1OC (stereo not drawn),-7,-12%,10%,0%,-2%,10%
Cc1ccc(S(=O)(=O)c2nc(S(C)(=O)=O)sc2N(C)Cc2ccccc2)cc1,/,/,/,/,21µM*,?
CC1CCCCC12NC(=O)N(CC(=O)NCCc1ccc(S(N)(=O)=O)cc1)C2=O (stereo not drawn),13,/,12%,/,-6%,13%
Cc1ccc(Nc2nc(NCC3CC3)nc3ccsc23)c(C)c1,?,/,/,/,5.8µM*,3.7µM*
Cc1cccc(CNc2cc(-c3ccccc3CN(C)C)ncn2)c1,/,-25%,/,-7%,?,?
COc1ccc(OC)c(S(=O)(=O)Nc2ccc(-c3ccc4nnc(C)n4n3)cc2)c1,36,/,?,/,8.2µM*,8.2µM*
O=C(/C=C/NNC(=O)c1ccccc1)c1ccccc1,37,7.9µM*,?,?,0.82µM*,0.58µM*
COc1ccccc1C1CCN(Cc2c(C)[nH]c3ccccc23)CC1,/,35%,-23%,1%,5.8µM*,4.6µM*
Cc1ccc(N(CC(=O)Nc2ccccc2-c2ccccc2)S(=O)(=O)c2ccccc2)cc1,-26,29%,?,-2%,21µM*,16µM*
Cc1ccc(NC(=O)CSc2nc(N)cc(=O)[nH]2)cc1S(=O)(=O)N1CCCCCC1,20,/,-2%,/,-2%,8%
COC(=O)c1cc(-c2cccs2)nn1-c1ccccc1,9,0%,-12%,2%,-14%,4%
CCOC(=O)CNC(=O)N1C[C@H]2CON(C)[C@H]2C[C@H]1c1ccccc1Br,20,/,/,/,-2%,6%
COc1cc2c(cc1OC)C(c1cc(OC)c(OC)cc1[N+](=O)[O-])N(C(C)=O)CC2 (stereo not drawn),-19,-5%,15%,-2%,-24%,-17%
Fc1ccc(/C=N/Nc2nnnn2-c2ccccc2)cc1,0,11µM*,9%,?,-13%,2%
Cc1ccc(C(=O)N2N=C(c3cccc(NS(C)(=O)=O)c3)CC2c2cccs2)cc1 (stereo not drawn),-7,6%,?,3%,?,?
CN(C)c1ccc(C2NC(=O)c3ccccc3N2)cc1 (stereo not drawn),2,-6%,?,-2%,-15%,-49%
Cc1ccc(OCc2cc(=O)n3c4c(sc3n2)CCCC4)c(C)c1,/,/,/,/,-1%,-9%
SMILES,IL1B secr inh,RORgamma inh,ELG1 DNA repair,Gal4-VP16 FLuc,TDP1 cell noCPT,TDP1 cell CPT
COC(=O)C[C@H]1C=C[C@H](NS(=O)(=O)c2cn(C)cn2)[C@@H](CO)O1,31,/,/,/,-2%,-6%
CS(=O)(=O)N1CCN(C(=O)c2cc(-c3ccccc3)nc3ccccc23)CC1,9,-9%,-4%,-1%,-21%,?
CC1(NC(=O)c2ccccc2)CCN(CCCc2ccccc2)C1=O (stereo not drawn),6,/,-9%,/,4.6µM*,3.7µM*
COC(=O)C[C@H]1c2cc(F)ccc2S(=O)(=O)N1c1ccc(N(C)C)cc1,25,/,/,/,13µM*,?
Cc1ccc(NC(=S)NCCC(c2ccccc2)c2ccccc2)c(C)c1,-4,3.5µM*,-12%,-9%[0.365 µM],16µM*,23µM*
CCC1C(=O)NCCN1Cc1ccc2c(c1)CN(Cc1cccc(OC)c1)CCO2 (stereo not drawn),/,/,/,/,-4%,12%[9.04 µM]
CCC(=O)c1ccc(OCC(O)CN2CCN(c3ccc(F)cc3)CC2)cc1 (stereo not drawn),13,14%,-8%,-2%,-13%,-2%
O=C(CSc1nnc(-c2ccc(Cl)cc2)n1Cc1ccco1)NCc1ccc2c(c1)OCO2,-23,?,/,-14%,26µM*,?
CCc1noc(C)c1C(=O)N(CC)c1nc2c(C)cccc2s1,3,/,15%,/,18µM*,?
O=C1OC(CO)C(O)C(O)C1O (stereo not drawn),/,-1%,/,1%,/,/
O=C(NCC1CCCCC1)c1cccc(-c2ccc(O)cc2)c1,-53*,?,?,?,21µM*,?
CC1=NN(C(N)=S)C(=O)C1N=Nc1ccc(C)cc1C (stereo not drawn),/,0.5µM*,?,1.1µM*,/,/
Cc1ccc(NC(=S)NCCC2=CCCCC2)cc1,10,5.6µM*,?,6.3µM*,23µM*,?
O=C(NCC1CCCCC1)c1ccc2sc([C@H]3C[C@H](O)[C@@H](CO)O3)nc2c1,39,/,/,/,?,-22%
N#Cc1ccc(NCCNCC(=O)N2N=CCC2C#N)nc1 (stereo not drawn),/,-20%,/,-5%,/,/
CC(C)(C)CN1CCN(Cc2cc3ccccc3[nH]2)CC1CCO (stereo not drawn),-13,3%,-2%,-3%,-26%,-22%
CC1CCC(C(C)C)C(=O)C1 (stereo not drawn),/,-1%,/,-7%,/,/
